High-throughput results (PubChem)
The list is not random: actives were taken first. Their share in the collection is about 11%.
Tau FP inhib: tau fibrillization inhibition (FP) | Potency, µM (doses to about 57.7 µM), without a hit: at the highest dose activity, negative = inhibition, usual class: inhibitors | P10636 | K18 P301L tau heparin fibrillization, Alexa594 FP, 6 h | 0.39% of 280,000 active; note: potency is the fitted concentration of half-maximal effect; nearly all actives have a fitted effect of over 55% in size
Target sequence (P10636 561-689 P618L limits assumed): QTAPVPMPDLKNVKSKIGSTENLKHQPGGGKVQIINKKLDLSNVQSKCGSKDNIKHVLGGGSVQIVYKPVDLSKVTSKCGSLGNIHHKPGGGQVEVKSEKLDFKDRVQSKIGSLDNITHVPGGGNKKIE
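Human K18 P301L fragment (15 uM unlabeled plus 0.24 uM Alexa 594-labeled) in 100 mM sodium acetate pH 7 with compound, aggregation induced by 20 uM heparin for 6 hr at 37 C. ThT (30 uM) added for 1 hr, then Alexa 594 FP read.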
Tau ThT inhib: inhibitors of human tau fibril formation, thioflavin T binding; Potency, µM (titrated, usually from 57.4 µM), without a hit: at the top dose activity, negative = inhibition, usual class: inhibitors; P10636; AID 1460; 2.1% of 270,000 active; recombinant tau K18 P301L, heparin-induced fibrillization, ThT fluorescence; note: potency is the fitted concentration of half-maximal effect; nearly all actives have a fitted effect of over 55% in size
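Aggregation was driven by heparin (20 uM final) acting on recombinant tau […] bearing P301L in 100 mM sodium acetate pH 7; fibrils were detected with Thioflavin T.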
Tau fluor cs: counter-screen for tau fibril formation inhibitors. tau K18 P301L Alexa594 fluorescence, heparin fibrillization. 0.93% of 280,000 active. AID 1463. Potency, µM (doses to about 57.7 µM), without a hit: at the highest dose activity change, negative = decrease; note: potency is the fitted concentration of half-maximal effect; nearly all actives have a fitted effect of over 55% in size
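Human tau K18 P301L (15 uM unlabeled, 0.24 uM Alexa 594-labeled) in 100 mM sodium acetate pH 7 with 20 uM heparin, 6 hr at 37 C. ThT 30 uM added, 1 hr ambient; Alexa 594 FP and total fluorescence read at 555/632 nm.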
G9a block: blocks human histone lysine methyltransferase G9a | Potency, µM (titrated, usually from 102 µM), inactives show top-dose activity, negative = inhibition, hits mostly inhibitors | 8.8% of 350,000 active | G9a H3K9 monomethylation, AlphaScreen, 2 h; note: potency is the fitted concentration of half-maximal effect; nearly all actives have a fitted effect of over 75% in size
Target sequence (Q96KQ7 913-1193 limits assumed): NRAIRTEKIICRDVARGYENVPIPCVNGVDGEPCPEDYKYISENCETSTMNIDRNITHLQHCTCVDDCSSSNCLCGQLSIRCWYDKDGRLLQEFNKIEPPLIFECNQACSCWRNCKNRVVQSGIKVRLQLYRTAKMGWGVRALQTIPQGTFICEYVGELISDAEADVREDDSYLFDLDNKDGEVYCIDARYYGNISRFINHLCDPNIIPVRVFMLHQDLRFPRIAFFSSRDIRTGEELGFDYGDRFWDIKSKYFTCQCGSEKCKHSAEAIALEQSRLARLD
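Using a bead-based AlphaScreen, monomethylated H3K9 product from 2 h room-temperature reactions (G9a 20 nM, peptide 500 nM, SAM 20 uM) was detected with 0.5 ug/mL rabbit anti-H3K9me1 antibody.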
FBPA coupling cs: coupling enzyme interference in Giardia aldolase counter-screen; activity change, negative = inhibition, % at 58.2 µM, hits read low; 0.67% of 290,000 active; coupling enzyme system counterscreen, AmpLite Red fluorescence; in the data active = activity change below about -30%
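Counterscreen of the coupled detection system alone, without aldolase: glyceraldehyde-3-phosphate coupling enzymes plus AmpLite Red readout. Compounds at 57.5 uM final, 10 min RT preincubation, 20 min RT reaction, fluorescence 525/598 nm.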
Sfp inh: Sfp phosphopantetheinyl transferase inhibition; Q9F4F7; Biochemical Sfp PPTase activity, qHTS; Potency, µM, for inactives: largest response in the series, negative = inhibition, actives largely listed as inhibitors; 3.5% of 310,000 active;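 note: the enzyme is Sfp with the accession as filed and its product quenches rhodamine fluorescence; potency is the fitted concentration of half-maximal effect; 0% = enzyme reaction without inhibitor and -100% = no enzyme wells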
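Buffer: 50 mM Hepes-Na pH 7.6, 10 mM MgCl2, 0.01% Nonidet P-40, 0.01% BSA. Enzyme 15 nM, pre-exposed to compound 15 min; substrates then added and fluorescence change tracked over 30 min.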
Numbers without * were called inactive; u = inconclusive; x = no result shown; [ ] = dose if it differs, or a comment. Unless noted, calls come from the whole dose curve; as a rule, active = well fitted curve in the direction sought with a large enough effect; inconclusive = small, poorly fitted or top-dose-only effect, or another doubt; inactive = no such curve, though single readings can be large; an effect the other way counts as inactive or inconclusive. Unless noted, % is set by controls: 0 for no effect and ±100 for the full control effect.

SMILES | Tau FP inhib | Tau ThT inhib | Tau fluor cs | G9a block | FBPA coupling cs | Sfp inh
COc1ccc(CCN2C(=O)N(c3cccc(C)c3)C(=O)C2CC(=O)Nc2ccccc2)cc1OC (centres undefined) | 1% | 6% | -25% | -20%[59 µM] | x | x
O=C(CSc1nnc(-c2ccccc2)o1)N1CCCCC1 | x | x | x | -4%[59 µM] | 0 | 17%
Oc1ccc(N2CCN(c3nnnn3-c3ccccc3)CC2)cc1 | 12% | -5% | -3% | 25µM* | -7 | 56µM*
Cc1c(C(=O)Nc2ccc(Cl)cc2)c2ccccn2c1CCc1ccncc1 | -3% | u | u | 14µM* | 0 | -7%
Cc1ccc(NC(=O)C2C3C=CC(O3)C2C(=O)O)c(C)c1 (centres undefined) | x | x | x | 40µM* | 3 | -9%
O=C(CN1C(=O)c2cccnc2Sc2ccccc21)Nc1cc(F)ccc1F | 2% | -3% | -2% | 2%[59 µM] | x | x
O=C(N/N=C/c1cccc([N+](=O)[O-])c1O)C(O)(c1ccccc1)c1ccccc1 | x | x | x | x | 1 | u
COCCCn1c(=S)[nH]c2sc3c(c2c1=O)CCCC3 | x | x | x | 8.9µM* | 1 | -24%
COc1ccc(S(=O)(=O)N2CCCCC2)cc1NC(=O)CNc1ccc(F)cc1C | x | x | x | -6%[12.7 µM] | x | x
CCOc1ccc(N2CC(NC(=O)c3ccc(S(=O)(=O)N4CCCCC4)cc3)CC2=O)cc1 (centres undefined) | -4% | -4% | -11% | -5%[59 µM] | x | x
Cc1ccc(C)c(NC(=O)CN2CCN(C3CCCCC3)C(=O)C2=O)c1 | 12% | 1% | 5% | 1%[12.7 µM] | x | x
COc1ccc2c(c1)-c1c(ssc1=S)C(C)(C)N2C(=O)CSC1=NCCS1 | 15% | u | u | 5.6µM* | 1 | 13%
COc1cc(OC)cc(C(=O)NC(=S)NCc2ccco2)c1 | -12% | -1% | -16% | 45µM* | -1 | -13%
O=C(NCC1CC1)Nc1cccs1 | 1% | -1% | -3% | u | 2 | 45µM*
CC(C)(NC(=O)c1cc(Cl)c2ccccc2c1O)C(=O)O | -8% | -16% | -18% | 32µM* | 0 | 17%
O=c1c2ccccc2sn1-c1nccs1 | u | 16µM* | -21% | 1.4µM* | 0 | 2.2µM*
Cc1cccc(/C=N/n2c(-c3ccccn3)n[nH]c2=S)c1 | -7% | -15% | -10% | 1.4µM* | -3 | u
CCOc1cc(/C=N/Nc2nc(=O)[nH]nc2C)ccc1O | 9% | -15% | -1% | 16% | -4 | 71µM*
COc1ccccc1N1CCN(CC(=O)c2ccc(F)cc2)CC1 | x | x | x | x | -1 | 40µM*
CCN(c1ccc(N=Cc2c(O)n(Cc3ccc(OC)cc3)c(=O)c3ccccc23)cc1)C(C)C | 4% | -1% | -24% | -47% | 3 | -5%
CCC1(C)Cc2ccccc2/C(=C/C(=O)N2CCCCC2)N1 (centres undefined) | 9% | -15% | -7% | 40µM* | -1 | 14%
CCOC(=O)c1c(N)sc2c1CCCC2 | u | u | -17% | u | -1 | u
Cn1nnnc1SCC(=O)c1ccco1 | -2% | -15% | -1% | u | 1 | u
CCN(CC)CCCNC(=O)c1ccc(N2CCCCC2)c(NS(=O)(=O)c2ccc(C)cc2)c1 | 9% | u | -23% | 79µM* | -2 | u
Cn1c(Cn2nnc3ccccc32)nnc1SCC(=O)c1ccc(F)cc1 | -15% | -15% | -3% | 35µM* | 2 | u
SMILES | Tau FP inhib | Tau ThT inhib | Tau fluor cs | G9a block | FBPA coupling cs | Sfp inh
Cc1cc(Cl)ccc1OCCCC(=O)N/N=C/c1cccc([N+](=O)[O-])c1 | 3% | 0% | -2% | -25%[59 µM] | -36* | -6%
CC(C)(C)NC(=S)Nc1ccc(Nc2ccccc2)cc1 | 11% | u | u | 11µM* | 3 | u
COc1ccc(/C=C2\SC(=S)N(C(C(=O)O)c3ccccc3)C2=O)c(OC)c1 (centres undefined) | -11% | 13µM* | -11% | 50µM* | 9 | 71µM*
CC(=O)OC1CC(OC(C)=O)[C@]2(C)C(CC(OC(C)=O)[C@]3(C)C2CC[C@@]2(C)C(c4ccoc4)OC(=O)C4O[C@]432)C1(C)C (some centres undefined) | 3% | -6% | -8% | -15%[2.33 µM] | -2 | 15%
COC(=O)c1c(NC(=O)Cc2ccccc2)sc2c1C(C(=O)OC)CC2 (centres undefined) | -10% | u | -22% | 40µM* | 3 | 79µM*
Cc1nnc(SCC2=C(C(=O)O)N3C(=O)C(NC(=O)c4cc(F)c(F)cc4Cl)C3SC2)s1 (centres undefined) | -4% | -9% | 9% | 28µM* | 2 | 50µM*
O=C(NC1CCN(C(=O)C2CCCCC2)CC1)c1ccccc1 | -3% | -3% | -2% | 9% | 0 | 16%
CCOc1ccc(C2c3c(oc4ccc(C)cc4c3=O)C(=O)N2c2nc(C)c(C)s2)cc1OC (centres undefined) | -2% | -5% | -3% | 2%[59 µM] | x | x
CC(=O)Oc1c(Sc2ccccc2[N+](=O)[O-])c(C)nn1C(C)(C)C | -17% | u | -9% | 45µM* | 6 | 9%
Cc1nnc(SCC(=O)NC2CCCC2)n1-c1ccccc1 | x | x | x | 24%[12.7 µM] | x | x
Cc1ccccc1-c1nn[nH]n1 | -4% | -15% | -8% | -10% | -2 | 18%
O=C(Nc1ccc2c(c1)OCO2)c1ccc(CO)cc1 | x | x | x | 6%[12.7 µM] | x | x
CCOC(=O)C1CCCN(C(=O)c2ccc3c(c2)N(Cc2cccc(Cl)c2)C(=O)c2ccccc2S3(=O)=O)C1 (centres undefined) | -2% | -6% | -16% | 2%[59 µM] | x | x
COc1ccc2[nH]c(=O)c(C(c3nnnn3CC3CCCO3)N3CCCCC3)cc2c1 (centres undefined) | -6% | -5% | -4% | x | 0 | 12%
Cc1ccc(C)c(Cn2c(=O)n(CCCCC(=O)NCc3ccc4c(c3)OCO4)c(=O)c3ccccc32)c1 | -4% | 4% | -1% | 8%[59 µM] | x | x
COc1cc(NC(=O)NCCN2CCN(c3ccc(Cl)cc3)CC2)ccc1C | 13% | u | u | u | 2 | 10%
COc1ccc(-n2c(=O)c3c4c(sc3n3c(=S)[nH]nc23)CCC4)cc1 | 8% | -12% | -15% | 2.5µM* | 1 | u
Cc1ccc(CCNS(=O)(=O)c2ccc3c(c2)CC(C)N3C(=O)C2CCC2)cc1 (centres undefined) | 0% | -6% | -18% | 1%[59 µM] | x | x
CCOC(=O)c1cnc(-n2nc(C)cc2C)nc1Nc1cccc(C(=O)O)c1 | 4% | -8% | -2% | 10µM* | 1 | 7%
COc1cccc(CN(C)c2nc(-c3cccs3)nc3ccccc23)c1 | u | u | -28% | -7%[59 µM] | 1 | -22%
COc1ccccc1N(C)S(=O)(=O)c1ccc(Cl)c(C(=O)NNC(=O)c2ccccc2O)c1 | x | x | x | x | x | 56µM*
